The text below walks through data of PubChem BioAssay (NCATS).

Results filed as inconclusive are left out. Activity calls are given as the source filed them. Calls come from the whole dose curve; as a rule, active = well fitted curve in the direction sought with a large enough effect; inconclusive = small, poorly fitted or top-dose-only effect, or another doubt; inactive = no such curve, though single readings can be large; an effect the other way counts as inactive or inconclusive.

Test [1] can be described thus: qHTS of pediatric cancer cell lines to identify multiple opportunities for drug repurposing: Primary screen for Rh41 cells (AID 1347108). Note: nearly all actives have a fitted effect of over 70% in size. Note: potency is the fitted concentration of half-maximal effect. In outline: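 CRCs from 8- or 11-point titrations (lowest final 0.59 nM NPC, 0.78 nM MIPE). Cell viability: CellTiter-Glo after 48 h incubation, 15 min room-temperature development, luminescence imaging.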
Test [2] in a line: qHTS of pediatric cancer cell lines to identify multiple opportunities for drug repurposing: Confirmatory screen for NB1643 cells (AID 1347109). Note: nearly all actives have a fitted effect of over 45% in size. Note: potency is the fitted concentration of half-maximal effect. The method in brief:
(§1)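 Cells (500-1,000/well) rested 5 h, then received compounds for 48 h; metabolically active cells were measured by CellTiter-Glo luminescence. Final concentrations spanned up to 46 µM (MIPE, 11-point) or 0.59 nM-46 µM (NPC, 8-point) in primary screens, 11-point in follow-ups.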

Test [3] in a line: qHTS of pediatric cancer cell lines to identify multiple opportunities for drug repurposing: Confirmatory screen for NB-EBc1 cells (AID 1347115).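 Note: cells exposed to compound for 48 h before the viability read; nearly all actives have a fitted effect of over 45% in size.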 Note: potency is the fitted concentration of half-maximal effect. The method in brief: as §1
A short description of test [4]: qHTS of pediatric cancer cell lines to identify multiple opportunities for drug repurposing: Confirmatory screen for SJ-GBM2 cells (AID 1347116). Note: nearly all actives have a fitted effect of over 60% in size. Note: potency is the fitted concentration of half-maximal effect. In outline: (§2)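 Viability measured as metabolically active cells via CellTiter-Glo luminescence following 48 hours of compound exposure, 11-point dilutions in confirmatory testing. 500-1,000 cells/well plated 5 hours before dosing; controls were DMSO and 2.3 µM bortezomib.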
(In general: Quantitative high-throughput screening tests each substance at several concentrations.)

Test [5] can be described thus: qHTS of pediatric cancer cell lines to identify multiple opportunities for drug repurposing: Confirmatory screen for control Hh wild type fibroblast cells (AID 1347121). Note: nearly all actives have a fitted effect of over 70% in size. In outline:
as §1

Test [6] can be described thus: qHTS of pediatric cancer cell lines to identify multiple opportunities for drug repurposing: Confirmatory screen for Rh41 cells (AID 1347123). Note: nearly all actives have a fitted effect of over 60% in size. Note: potency is the fitted concentration of half-maximal effect. In outline:
as §1

The nature of test [7]: qHTS of pediatric cancer cell lines to identify multiple opportunities for drug repurposing: Confirmatory screen for RD cells (AID 1347124).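 Note: cells exposed to compound for 48 h before viability readout; nearly all actives have a fitted effect of over 65% in size.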 Note: potency is the fitted concentration of half-maximal effect. The method in brief: as §1
A short description of test [8]: qHTS of pediatric cancer cell lines to identify multiple opportunities for drug repurposing: Confirmatory screen for Rh30 cells (AID 1347126). Note: nearly all actives have a fitted effect of over 55% in size. Note: potency is the fitted concentration of half-maximal effect. The method in brief:
as §1

A short description of test [9]: qHTS of pediatric cancer cell lines to identify multiple opportunities for drug repurposing: Confirmatory screen for Saos-2 cells (AID 1347127). Note: nearly all actives have a fitted effect of over 60% in size. Note: potency is the fitted concentration of half-maximal effect. In outline:
as §1

A short description of test [10]: qHTS of pediatric cancer cell lines to identify multiple opportunities for drug repurposing: Confirmatory screen for LAN-5 cells (AID 1347113). Note: nearly all actives have a fitted effect of over 65% in size. Note: potency is the fitted concentration of half-maximal effect. In outline:
as §1

Test [11] can be described thus: qHTS of pediatric cancer cell lines to identify multiple opportunities for drug repurposing: Confirmatory screen for MG 63 (6-TG R) cells (AID 1347119). Note: nearly all actives have a fitted effect of over 55% in size. Note: potency is the fitted concentration of half-maximal effect. The method in brief: as §1
Test [12] is described as follows: qHTS of pediatric cancer cell lines to identify multiple opportunities for drug repurposing: Confirmatory screen for Rh18 cells (AID 1347125). Note: nearly all actives have a fitted effect of over 55% in size. Note: potency is the fitted concentration of half-maximal effect. In outline: as §1
Test [13] can be described thus: qHTS of pediatric cancer cell lines to identify multiple opportunities for drug repurposing: Confirmatory screen for SK-N-MC cells (AID 1347111).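 Note: potency is the fitted concentration of half-maximal effect; cells exposed to compound for 48 h before the readout; nearly all actives have a fitted effect of over 70% in size.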 The method in brief:
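Seed 500-1,000 cells/well; rest 5 h at 37 degrees C. Pin-transfer compounds, 11-point titration. Incubate 48 h. Add CellTiter-Glo, 15 min RT, read luminescence.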

Test [14] can be described thus: qHTS of pediatric cancer cell lines to identify multiple opportunities for drug repurposing: Confirmatory screen for BT-37 cells (AID 1347117). Note: nearly all actives have a fitted effect of over 55% in size. Note: potency is the fitted concentration of half-maximal effect. In outline:
as §1

Test [15] is described as follows: qHTS of pediatric cancer cell lines to identify multiple opportunities for drug repurposing: Confirmatory screen for TC32 cells (AID 1347118).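 Note: potency is the fitted concentration of half-maximal effect; cells exposed to compound for 48 h before the read; nearly all actives have a fitted effect of over 65% in size.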 The method in brief:
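qHTS, TC32, 48 h drug treatment, CellTiter-Glo luminescence as a proxy for metabolically active cells; primary top concentration 46 µM (MIPE 11-pt, NPC 8-pt); confirmatory 11-pt.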

Test [16] can be described thus: qHTS of pediatric cancer cell lines to identify multiple opportunities for drug repurposing: Confirmatory screen for U-2 OS cells (AID 1347122). Note: nearly all actives have a fitted effect of over 65% in size. The method in brief: as §1
Test [17] can be described thus: qHTS of pediatric cancer cell lines to identify multiple opportunities for drug repurposing: Confirmatory screen for A673 cells (AID 1347110). Note: potency is the fitted concentration of half-maximal effect. In outline: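 Viability was read as ATP luminescence (CellTiter-Glo) after 48 h of compound exposure at 37 C in A673 cells seeded at 500-1,000/well. Titrations reached 46 uM final, with 11 points in the confirmatory screen. Concentration-response curves were fitted directly.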

Test [18] is described as follows: qHTS of pediatric cancer cell lines to identify multiple opportunities for drug repurposing: Confirmatory screen for BT-12 cells (AID 1347112). Note: nearly all actives have a fitted effect of over 55% in size. Note: potency is the fitted concentration of half-maximal effect. In outline:
as §1

Test [19] is described as follows: qHTS of pediatric cancer cell lines to identify multiple opportunities for drug repurposing: Confirmatory screen for DAOY cells (AID 1347114). Note: nearly all actives have a fitted effect of over 65% in size. Note: potency is the fitted concentration of half-maximal effect. The method in brief:
as §2

As to `Cc1cc(CS(=O)(=O)c2ccccc2)cc(OCc2ccc(CN3CCC[C@H]3CO)cc2)c1`, the Potency in test [1] is 11.8 µM (active); in test [6], 16.5 µM (active). Further, the Potency entry in test [2], in test [3], in test [4], in [5], in test [7] and in test [8] was “inactive” throughout. Also, the Potency result in test [9] was “inactive”.
As to `N#CC(=C1Nc2ccccc2S1)c1ccnc(OCc2ccc(CN3CCOCC3)cc2)n1`, the Potency entry in [10], in test [3], in [11], in [5], in test [6] and in test [7] was “inactive” each time. In addition, the Potency entry in test [12] and in test [8] was “inactive” in each case.
Regarding `CO[C@H]1/C=C\O[C@@]2(C)Oc3c(C)c(O)c4c(O)c(c(C=NN5CCN(C6CCCC6)CC5)c(O)c4c3C2=O)NC(=O)C(C)=CC=C[C@H](C)[C@H](O)[C@@H](C)[C@@H](O)[C@@H](C)[C@H](OC(C)=O)[C@H]1C`, the Potency is 0.148 µM (active) in [1]; 23.3 µM (active) in test [2]; 20.8 µM (active) in [13]; 26.1 µM (active) in test [14]; 20.8 µM (active) in test [15]; 20.8 µM (active) in test [6]. Besides, in [9], the Potency was 20.8 µM (active). Also, the Potency result in test [10], in [4], in test [11], in test [5], in test [16] and in [7] was “inactive” in each case. In addition, in test [12], the Potency entry is “inactive”.
With `COc1cc2c(cc1Cc1cccc(Cl)c1F)c(=O)c(C(=O)O)cn2[C@H](CO)C(C)C`, the values for the Potency in [13], in test [15] and in test [6] were 14.7 µM (active), 13.1 µM (active) and 16.5 µM (active), respectively. In addition, the Potency result in test [4], in [5], in [7] and in test [12] was “inactive” each time.
With `Cc1c(C(=O)Nc2ccc(N3C[C@@H](C)O[C@@H](C)C3)nc2)cccc1-c1ccc(OC(F)(F)F)cc1`, the Potency result in test [2], in [10], in [3], in [4], in test [5] and in test [7] was “inactive” throughout. For the same compound, the Potency entry in [12] is “inactive”. For the same compound, the Potency in [11] is 10.4 µM (active); in test [6], 16.5 µM (active).
For `CO[C@H]1/C=C\O[C@@]2(C)Oc3c(C)c(O)c4c(O)c(c5c(nc6cc(C)ccn65)c4c3C2=O)NC(=O)C(C)=CC=C[C@H](C)[C@H](O)[C@@H](C)[C@@H](O)[C@@H](C)[C@H](OC(C)=O)[C@H]1C`, the Potency result in test [1], in [2], in test [17], in test [18], in test [10] and in test [19] was “inactive” in each case. In addition, the Potency entry in test [3], in test [4], in test [14], in test [11], in test [5] and in [7] was “inactive” in each case. Further, the Potency result in test [12], in test [8] and in [9] was “inactive” in each case.
For the compound `CCCCn1c(=O)n(Cc2ccccc2F)c(=O)c2[nH]c(Cc3ccc(NC(C)=O)cc3)nc21`, the Potency result in [2], in [18], in [10], in test [3], in test [14] and in test [11] was “inactive” each time. Besides, the Potency entry in test [5], in test [12] and in test [9] was “inactive” each time. Further, in test [4], the Potency is 11.7 µM (active).
As for `CC(C)(C)c1[nH]cnc1C=c1[nH]c(=O)c(=Cc2ccccc2)[nH]c1=O`, the Potency in [2] is 0.0114 µM (active); in test [17] it was 0.032 µM (active); in test [13], 0.0101 µM (active); in test [18], 0.202 µM (active); in test [10], 0.0114 µM (active); in test [19], 0.018 µM (active). For the same compound, the Potency is 0.018 µM (active) in test [3]; 0.0143 µM (active) in [14]; 0.0101 µM (active) in [15]; 0.0227 µM (active) in test [6]; 0.018 µM (active) in test [7]; 0.016 µM (active) in [12]. For the same compound, the Potency in test [8] is 0.0202 µM (active). Further, the outcome in [4] is “inactive [at 0.556 µM]”.
